Test results as given in PubChem BioAssay (NCATS).
Results filed as inconclusive are left out. Values without a mark were called inactive. Calls come from the whole dose curve; as a rule, active = well fitted inhibition curve with a large enough effect; inconclusive = small, poorly fitted or top-dose-only effect; inactive = no such curve, though single readings can be large or run the other way.

molecular target: Retinaldehyde dehydrogenase 3 (Homo sapiens) (UniProt P47895); test: qHTS for Inhibitors of the Aldehyde Dehydrogenase Family (ALDH1A3) Primary screen (AID 2061315); details: ALDH inhibition qHTS; series mostly up to 56 µM; activity change, negative = inhibition: at the top concentration;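 note: plate controls were DMSO vehicle for no effect and reference inhibitor for full effect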

| SMILES | activity change, negative = inhibition |
| --- | --- |
| COc1cc([C@H]2OC[C@@H]3[C@@H](c4ccc(O[C@@H]5O[C@H](CO)[C@@H](O)[C@H](O)[C@H]5O)c(OC)c4)OC[C@]23O)ccc1O | -29.3% [at 28 µM] |
| COC(=O)c1[nH]c(=O)c2ccccc2c1-c1ccc[nH]1 | -19.4% |
| C[C@@H]1O[C@@H](O[C@H]2[C@H](O)[C@@H](O)[C@H](OC[C@H]3O[C@@H](OC(=O)[C@]45CCC(C)(C)C[C@H]4C4=CCC6[C@@]7(C)CC[C@H](O[C@@H]8OC[C@H](O)[C@H](O[C@@H]9O[C@H](CO)[C@@H](O)[C@H](O)[C@H]9O)[C@H]8O)[C@@](C)(CO)C7CC[C@@]6(C)[C@]4(C)CC5)[C@H](O)[C@@H](O)[C@@H]3O)O[C@@H]2CO)[C@H](O)[C@H](O)[C@H]1O (stereo not given in full) | 14.6% [at 11.2 µM] |
| CO[C@H]1C[C@@H]2CC[C@@H](C)[C@@](O)(O2)C(=O)C(=O)N2CCCC[C@H]2C(=O)O[C@H]([C@H](C)C[C@@H]2CC[C@H](n3cnnn3)[C@H](OC)C2)CC(=O)[C@H](C)/C=C(\C)[C@@H](O)[C@@H](OC)C(=O)[C@H](C)C[C@H](C)/C=C/C=C/C=C/1C | -8.44% [at 28 µM] |
| COC(=O)C1=COC(OC2OC(CO)C(O)C(O)C2O)C2C(C)C(OC(=O)/C=C/c3ccc(O)cc3)C(O)C12 (stereo not given) | 5.45% [at 28 µM] |
| C[C@@H]1O[C@@H](O[C@H]2[C@H](O[C@H]3[C@H](O[C@H]4CC[C@@]5(C)C(CC[C@]6(C)C5CC=C5[C@@H]7CC(C)(C)C[C@@H](O)[C@]7(C)CC[C@]56C)C4(C)C)O[C@H](C(=O)O)[C@@H](O)[C@@H]3O)O[C@H](C(=O)O)[C@H](O)[C@@H]2O)[C@H](O)[C@H](O)[C@H]1O (stereo not given in full) | -8.56% [at 16.9 µM] |
| Cc1onc(C(=O)N2CCN(C(c3ccc(Cl)cc3)c3ccc(Cl)cc3)CC2)c1[N+](=O)[O-] | 8.15% |
| CC(=O)O[C@@H]1C2=C(O)C(=O)[C@](C)(OC(C)=O)C(=O)C2=CO[C@@]12O[C@@H](C)CC[C@H]2OC(C)=O | -17.3% [at 28 µM] |
| COc1ccc(C(O)C(C)OC2OC(CO)C(O)C(O)C2O)cc1 (stereo not given) | 4.64% |
| O=S(=O)(c1ccc(Cl)cc1)N1CCN(c2ccnc3cc(Cl)ccc23)CC1 | -4.26% |
| CCC(C)C(=O)O[C@@H]1[C@@H](O)[C@@H](O[C@H]2O[C@H](CO)[C@@H](O)[C@H](O)[C@H]2O)O[C@H](CO)[C@H]1O (stereo not given in full) | 12% [at 28 µM] |
| O=C(O)Cc1cn(C2OCC(O)C(O)C2O[C@@H]2O[C@H](CO)[C@@H](O)[C@H](O)[C@H]2O)c2ccccc12 (stereo not given in full) | 10.3% [at 28 µM] |
| CC(=O)OC1CC(C)C2(CCC3(CC(=O)OC3O)O2)C2(C)CCCC(C)(C)C12 (stereo not given) | 15.2% [at 28 µM] |
| COc1ccc(CCC(=O)O)c(O[C@@H]2O[C@H](CO)[C@@H](O)[C@H](O)[C@H]2O)c1 | -6% |
| O=C(O[C@H]1[C@@H]2C=CO[C@@H](O[C@@H]3O[C@H](CO)[C@@H](O)[C@H](O)[C@H]3O)[C@@H]2[C@@]2(CO)O[C@@H]12)c1ccc(O)cc1 | -17.3% [at 28 µM] |
| CC(=O)OCC1OC(O[C@H]2CC[C@@]3(C)C(CC[C@]4(C)C3CC=C3[C@@H]5CC(C)(C)CC[C@]5(C(=O)O)CC[C@]34C)[C@]2(C)CO)C(O)C(O)C1OC1OC(C)C(O)C(OC2OCC(O)C(O)C2O)C1O (stereo not given in full) | 16.4% [at 16.9 µM] |
| COC(=O)C1C(c2ccc(O)cc2)C(C(=O)O)C1c1ccc(O)cc1 (stereo not given) | -29.1% |
| COc1cc(O)cc(C)c1C(=O)O[C@H]1[C@@H](OC(C)=O)[C@H](n2ccc(=O)[nH]c2=O)O[C@@H]1CO | -6.36% [at 28 µM] |
| C/C(=C/C=C\C=C\Cc1cnco1)[C@@H](O)C(C)(C)C(N)=O | -6.89% |
| CCCCC1CCN(CCCC(=O)c2ccccc2C)CC1 | -9.06% |

| SMILES | activity change, negative = inhibition |
| --- | --- |
| C=CCC1=C[C@]2(OC)[C@H](C)[C@@H](c3ccc4c(c3)OCO4)O[C@]2(OC)CC1=O | -15.7% |
| O=S(=O)(NC1CCNCC1)c1cc(S(=O)(=O)c2ccccc2)ccc1C(F)(F)F | -8.48% |
| CCC(O)(C(=O)OCc1ccccc1NC(=O)CCC(=O)O)C(C)O (stereo not given) | -8.2% |
| C=C(C)[C@@H]1CC[C@]2(C(=O)O)CC[C@]3(C)C(CCC4[C@]5(C)C(CC[C@]43C)C(C)(C)[C@@H](O)[C@@H]5C(=O)O)C12 (stereo not given in full) | 7.32% [at 28 µM] |
| COC(=O)c1ccccc1O[C@@H]1O[C@H](CO)[C@@H](O)[C@H](O)[C@H]1O[C@@H]1O[C@@H](C)[C@H](O)[C@@H](O)[C@H]1O | -24.7% [at 28 µM] |
| CC1=CC(=O)C[C@H]2[C@@H]1CC[C@@H](C)[C@]21CO[C@H](c2ccoc2)C1=O | 6.58% |
| O=C(CCCCc1ccc2ccccc2c1)C(F)(F)F | -16.7% [at 114 µM] |
| C[C@@]1(O)[C@H](O)[C@@H](CO)O[C@H]1n1ccc(N)nc1=O | 0.0493% |
| CC(=O)O[C@@H]1C[C@]2(C)[C@@]3(CCC4[C@@]5(C)CC[C@H](O[C@@H]6O[C@H](C(=O)O)[C@@H](O)[C@H](OC7OC(CO)C(O)C(O)[C@H]7O[C@@H]7O[C@@H](C)[C@H](O)[C@@H](O)[C@H]7O[C@@H]7OC[C@](O)(CO)[C@H]7O)[C@H]6OC6OC(CO)C(O)C(O)C6O)C(C)(C)C5CC[C@]42C)OC[C@@]12CCC(C)(C)CC23 (stereo not given in full) | 6.07% [at 11.2 µM] |
| C/C=C1\[C@H](O[C@@H]2O[C@H](CO)[C@@H](O)[C@H](O)[C@H]2O)OC=C(C(=O)O)[C@H]1CC(=O)OCCc1ccc(O)cc1 | 7.92% [at 28 µM] |
| C=C[C@@]1(C)CCC2=C([C@H]1OC(C)=O)[C@H](OC(C)=O)CC1[C@](C)(C(=O)OC)CC[C@H](OC(C)=O)[C@]21C (stereo not given in full) | 16.6% [at 28 µM] |
| COc1cc(Cc2cnc(N)nc2N)c(C(C)C)cc1OC | 3.47% |
| CCOC(=O)C(CCc1ccccc1)NC(C)C(=O)N1Cc2ccccc2CC1C(=O)O (stereo not given) | -14% |
| CCC(C)/C=C(C)/C=C/C1=CC2=C(Cl)C(=O)C(C)(OC(C)=O)C(=O)C2=CN1CCCC(=O)O (stereo not given) | -7.4% [at 28 µM] |
| C/C=C/C=C/[C@@H]1O[C@](O)([C@H](CC)C(=O)NC/C=C/C=C(\C)[C@@H](OC)[C@@H](C)[C@@H]2O[C@H](/C=C/C=C/C=C(\C)C(=O)c3c(O)ccn(C)c3=O)[C@H](O)[C@@H]2O)[C@H](O)[C@H](O)C1(C)C | -1.74% [at 16.9 µM] |
| Cn1c(=O)c(F)c(Nc2ccc(I)cc2F)c2c(=O)n(CC(O)CO)cnc21 (stereo not given) | 5.35% |
| CC(C)=CC1C[C@](C)(O)[C@@H]2[C@H]3CCC4[C@@]5(C)CC[C@H](O[C@@H]6OC[C@H](O)[C@H](O[C@@H]7O[C@H](CO[C@@H]8O[C@H](CO)[C@@H](O)[C@H](O)[C@H]8O)[C@@H](O)[C@H](O)[C@H]7O)[C@H]6O[C@@H]6O[C@@H](C)[C@H](O)[C@@H](O)[C@H]6O)C(C)(C)[C@@H]5CC[C@@]4(C)[C@@]34CO[C@@]2(C4)O1 (stereo not given in full) | 0.252% [at 16.9 µM] |
| COC(=O)C1=C[C@@H](O)[C@@H](O)[C@H](O[C@@H]2O[C@H](COC(=O)/C=C/c3ccccc3)[C@@H](O)[C@H](O)[C@H]2O)C1 | -16% [at 28 µM] |
| CC(C)(C)NCCCNC(=O)c1cccc(Br)c1 | -8.62% |
| COc1ccc(-n2c(=O)[nH]c3cc(C(=O)NCc4ccc(Cl)cc4)sc3c2=O)nc1OC | -10.6% |
